Compound activity from PubChem BioAssay.
Pf growth 48h – Primary qHTS for delayed death inhibitors of the malarial parasite plastid, 48 hour incubation; Potency, µM (highest dose often 28.7 µM), inactives show at the highest dose activity change, negative = inhibition, hits mostly inhibitors; P. falciparum luciferase growth in erythrocytes, 48 h; 310,000 compounds, 5.9% hits; active = well fitted inhibition curve with a large enough effect; inconclusive = small, poorly fitted or top-dose-only effect, or another doubt; inactive = no such curve, though single readings can be large or run the other way; also: potency is read from the fitted curve at half-maximal effect; % is scaled to controls: 0 for no effect and ±100 for the full control effect
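Growth was read as firefly luciferase luminescence after a 48 h, 37 C, 5% CO2 exposure of compounds to reporter-bearing P. falciparum cultures (0.1% parasitemia, 2% hematocrit final) in Albumax-supplemented RPMI 1640.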
Shiga inhibitor – A qHTS for Small Molecule Inhibitors of Shiga Toxin; Vero cells, Shiga toxin protein synthesis inhibition reporter; inhibition, % at 38.7 µM; AID 2315, 2010; 290,000 compounds, 9.2% hits; in the data active = inhibition mostly above about 28%, no sharp cut-off; inactive = mostly below about 43%; also: 0% is about no effect
Cycloheximide cs – Cycloheximide Counterscreen for Small Molecule Inhibitors of Shiga Toxin; 300,000 compounds, 12% hits; AID 2314, 2010; max response, %; cell reporter, cycloheximide protein synthesis inhibition counterscreen; in the data active = max response mostly above about 13%, no sharp cut-off; inactive = mostly below about 14%; also: read at 38.3 µM for the half of the compounds with a filed dose; 0% is about no effect
NS1 function inh – qHTS Assay for Inhibitors of Influenza NS1 Protein Function | 270,000 compounds, 0.4% hits | Potency, µM (titrated, usually from 46.1 µM), for the others: at the top dose activity, positive = more growth; also: potency is read from the fitted curve at half-maximal effect; actives are rising curves; nearly all actives have a fitted effect of over 50% in size
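Read-out: OD600 growth recovery of NS1-expressing budding yeast. Cells grown overnight at 30C in -URA glucose medium, washed, resuspended and diluted 1:100 in 2% galactose assay medium, pH 6.0. Same strain lacking NS1 served as positive control.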
Pf growth 96h – Primary qHTS for delayed death inhibitors of the malarial parasite plastid, 96 hour incubation | P. falciparum luciferase reporter growth, 96 h | Potency, µM (top dose mostly 28.7 µM), inactives show top-dose activity change, negative = inhibition, hits mostly inhibitors | AID 504834, 2011 | 320,000 compounds, 6.9% hits; active = well fitted inhibition curve with a large enough effect; inconclusive = small, poorly fitted or top-dose-only effect, or another doubt; inactive = no such curve, though single readings can be large or run the other way; also: potency is read from the fitted curve at half-maximal effect; % is scaled to controls: 0 for no effect and ±100 for the full control effect
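Luminescence readout: decreased luciferase signal marks inhibited growth of reporter-expressing P. falciparum in infected red cells (2% hematocrit, 0.05% parasitemia final), exposed to compound two generations (96 h, 37 C, 5% CO2).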
SARS PLP yeast – qHTS of Yeast-based Assay for SARS-CoV PLP; AID 485353, 2010; 330,000 compounds, 0.19% hits; Potency, µM (series often up to 32.9 µM), for inactives: top-dose activity, positive = growth rescue, hits mostly activators; S. cerevisiae expressing SARS-CoV PLpro, growth rescue; also: potency is read from the fitted curve at half-maximal effect; 0% is about no effect; nearly all actives have a fitted effect of over 55% in size
* marks the source's active call; other numbers are inactive results; ? = inconclusive; nt = not tested or not shown; [ ] = remark or other dose. Only some compounds are listed: those with a hit (about 21% of all), similar ones and a draw of the others. Unless noted, calls follow the shape of the full dose curve.

SMILES	Pf growth 48h	Shiga inhibitor	Cycloheximide cs	NS1 function inh	Pf growth 96h	SARS PLP yeast
c1cc(-c2noc(-c3ccc4c(c3)OCO4)n2)ccn1	nt	nt	nt	11%	nt	nt
C/C(CC(=O)Nc1ccc(N(C)C)cc1)=N\NC(=O)c1ccc(F)cc1	-11%	36*	31*	-7%	19%	1%
CC(Nc1ccc2c(c1)OCCO2)C(=O)N1CCc2ccccc21 (stereo unspecified)	27%	84*	21*	-4%	33%	2%
Cc1ccc(C(C)(C)NC(=O)C2CCC(=O)N(Cc3ccccc3F)C2)cc1 (stereo unspecified)	12%	23	16*	-10%	3%	-6%
CCOC(=O)C(C)Sc1nnc(NC(=O)c2ccc3c(c2)OCO3)s1 (stereo unspecified)	-2%	14	2	nt	3%	1%
COc1ccc(N(C)S(=O)(=O)c2cccc(C(=O)Nc3ccc(N4CCOCC4)cc3)c2)cc1	8.3µM*	nt	nt	nt	?	3%
Cc1ncc(CO)c(/C=N/NC(=S)Nc2ccc(C(C)C)cc2)c1O	?	5	12	9%	12µM*	0%
CCOC(=O)c1ccc(NC(=S)N2CCN(CCN=CC3=C(O)CC(C)(C)CC3=O)CC2)cc1	-25%	-4	-2	1%	5%	2%
CS(=O)(=O)c1ccc([C@@H](O)[C@@H](CO)NC(=O)C(Cl)Cl)cc1	?	nt	nt	nt	4.7µM*	nt
Cc1ccc(-c2csc3nc4cc(C(N)=O)ccc4c(=O)n23)cc1	-17%	-3	-1	0%	-8%	-1%
CCOc1nc(-c2ccccc2)ccc1-c1noc(COc2ccccc2)n1	?	12	8	-11%	16%	13%
Cc1ncsc1CCOC(=O)c1ccccc1	128%	58*	38*	-7%	47%	-2%
COc1cc(C2C(N3C(=O)c4ccccc4C3=O)C(=O)N2c2cccc(C)c2)cc(OC)c1OC (stereo unspecified)	4%	10	4	18%	?	-26%
CCOC(=O)C1CCN(S(=O)(=O)c2cc(Cl)c(C)cc2OC)CC1	7%	-1	4	-74%	1%	-1%
O=C(Nc1nc2c(s1)CN(Cc1ccccc1)CC2)c1c(F)cccc1F	1%	42*	30*	nt	-82%	0%
COc1ccccc1NS(=O)(=O)c1cccc(C(=O)NCC(c2ccco2)N(C)C)c1 (stereo unspecified)	?	nt	nt	nt	-29%	-4%
CCOC(=O)c1[nH]c2cc(OC)c(OC)cc2c1NC(=O)CN1CCN(c2ccc(OC)cc2)C(C)C1 (stereo unspecified)	9.3µM*	29	17	-47%	nt	-27%
CC(C)(CNC(=O)C1CCCN1C(=O)c1cccs1)N1CCOCC1 (stereo unspecified)	-4%	-16	-2	-2%	-10%	-2%
COc1ccc(-c2nc3ncccn3c2Br)cc1	134%	73*	28*	-34%	18%	-1%
CN(CC(=O)Nc1ccccc1)CC(=O)Nc1ccccc1Cl	35%	31*	19*	4%	34%	0%
CN(C)c1ccc(P(=O)(OC2CCCCC2)C(Nc2ccccc2)c2cccnc2)cc1 (stereo unspecified)	9.3µM*	7	2	-1%	2.9µM*	-5%
CN1c2ccccc2C(=O)NC1c1ccc([N+](=O)[O-])s1 (stereo unspecified)	?	18	1	-1%	?	0%
Cc1cccc(CN2CCc3c(OCC(=O)N4CCCc5ccccc54)cccc3C2=O)c1	12µM*	28	14*	17%	?	-14%
Cc1ccc(S(=O)(=O)N2CCN(C(=O)CNC(=O)c3sc4ccccc4c3Cl)CC2)cc1	6%	nt	nt	nt	2%	8%
O=Cc1s/c(=N\S(=O)(=O)c2ccccc2)n(CCCCl)c1Cl	4%	-25	-3	4%	1%	-8%
SMILES	Pf growth 48h	Shiga inhibitor	Cycloheximide cs	NS1 function inh	Pf growth 96h	SARS PLP yeast
CC(C)(C)c1ccc(C(=O)Nc2ccc(Cl)cc2)cc1	128%	101*	43*	2%	110%	-7%
CN(C)/C=C(\C(=O)c1ccccc1)c1nnnn1-c1ccccc1	11%	5	-2	6%	10%	2%
Cc1ccc(NC(=O)CSCC(=O)N(C)Cc2ccc(Cl)c(Cl)c2)cc1	?	nt	nt	nt	?	-8%
Cc1nc(CSc2ccc(Br)cc2)cs1	43%	49*	23*	0%	57%	0%
COc1ccc2cc3c(nc2c1)OCC3	39%	102*	20*	-17%	0%	-1%
CC(C)(C)OC(=O)CC1(C#N)c2ccccc2C(Br)=CN1C(=O)c1ccccc1 (stereo unspecified)	12µM*	nt	nt	nt	12µM*	3%
CCn1cc(CN2CCC(C(=O)Nc3cccc(-c4cccc(F)c4)c3)CC2)cn1	?	-3	-2	-5%	0%	3%
CCOC(=O)N1CCC(c2nc3ccccc3[nH]2)CC1	nt	-10	-3	2%	9.3µM*	3%
CCOc1ccc(N2C(=O)c3cccnc3C2=O)cc1	44%	-2	2	-21%	1.9µM*	0%
O=C(CCSCCC(=O)Nc1ccccc1F)Nc1ccccc1F	12%	12	-4	-7%	10%	3%
CN1C(=O)C2C(c3ccc(N(C)C)cc3)NN(Cc3ccccc3)C2C1=O (stereo unspecified)	-7%	13	2	6%	-46%[1.15 µM]	-1%
O=c1c2ccccc2ncn1CCOc1ccccc1[N+](=O)[O-]	3%	37	26*	2%	22%	0%
O=P(O)(OP(=O)(O)c1ccccc1)c1ccccc1 (tested in a mixture with another compound)	nt	nt	nt	-4%	nt	nt
COc1ccc(-c2noc(N3CCC(C(=O)NCc4ccccc4Cl)CC3)n2)cc1	?	3	4	9%	?	-18%
O=C(COC(=O)/C=C/c1cccc(C(F)(F)F)c1)NC1CCS(=O)(=O)C1 (stereo unspecified)	-27%	nt	nt	nt	-14%	-3%
CCCOC(=O)c1ccc(NC(=O)c2cnccn2)cc1	68%	51*	26*	-21%	107%	-3%
Cc1ccc(-n2c(C)cc(C(=S)N3CCOCC3)c2C)cc1C	?	15	-1	10%	10µM*	3%
Cc1ccc(Sc2nnc(-c3ccccc3)cc2C#N)cc1	?	36	6	2%	nt	0%
Cc1cccc(NC(=O)Nc2cc(C)on2)c1	52%	71*	39*	-50%	-4%	nt
COc1cc(/C=C/c2nc3ccccc3c(=O)n2-c2ccccc2O)ccc1O	9.3µM*	-6	-2	-7%	9.3µM*	0%
Cc1noc(NS(=O)(=O)c2ccc(NC(=O)/C=C/c3ccc(Br)cc3)cc2)c1C	9%	-5	-1	-5%	?	-1%
CC(=O)N1c2ccccc2C2(O)N=C(C)SC12 (stereo unspecified)	16%	35	12*	-3%	19%	-20%
COc1ccc(N(C(=O)c2snc(C(N)=O)c2N)C(C(=O)NC2CCCCC2)c2ccc(C)o2)c(OC)c1 (stereo unspecified)	13µM*	-9	5	17%	50%	-1%
CCOC(=O)c1nc(NCCc2ccccc2)sc1C	31%	133*	53*	nt	-10%	-4%
O=C(O)CC(Cc1ccc(Br)cc1)C(=O)O (stereo unspecified)	1%	-8	-4	7%	?	3%
